Source: PubChem BioAssay (National Center for Advancing Translational Sciences (NCATS))
Sfp inh = qHTS Assay for Inhibitors of Bacillus subtilis Sfp phosphopantetheinyl transferase (PPTase); Potency, µM, for inactives: largest response in the series, negative = inhibition, actives largely listed as inhibitors; 4'-phosphopantetheinyl transferase ffp (Bacillus subtilis), Q9F4F7; AID 1490, 2009; 310,000 tested, 3.5% active; Biochemical Sfp PPTase activity, qHTS;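 note: the enzyme is Sfp with the accession as filed and its product quenches rhodamine fluorescence; 0% = enzyme reaction without inhibitor and -100% = no enzyme wells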
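Reaction rates are the 30-min fluorescence difference (ex 525, em 598 nm) in wells containing 15 nM Sfp, 5 uM rhodamine-CoA and 12.5 uM BHQ-2-YbbR at pH 7.6 with 10 mM MgCl2.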
TrxR1 substrate = qHTS Assay for Substrates of Mammalian Selenoprotein Thioredoxin Reductase 1 (TrxR1): qHTS; Thioredoxin reductase 1, cytoplasmic (Rattus norvegicus), O89049; AID 588456, 2011; Potency, µM (doses to about 114 µM), inactives show at the top dose activity change, negative = substrate turnover; 390,000 tested, 0.01% active; purified TrxR1 substrate turnover, NADPH consumption readout; note: nearly all actives have a fitted effect of over 50% in size
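Rat TrxR1, dispensed at 90 nM, was prereduced with 400 uM NADPH (final) for 5 min at ~22 deg C, then incubated with compound 15 min before 400 uM selenite. A first-read NADPH fluorescence drop versus no-compound background flagged substrates.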
rTrxR1 inhibitor = qHTS Assay for Inhibitors of Mammalian Selenoprotein Thioredoxin Reductase 1 (TrxR1): qHTS; Thioredoxin reductase 1, cytoplasmic (Rattus norvegicus), O89049; recombinant rTrxR1, NADPH fluorescence consumption, selenite substrate; 390,000 tested, 1% active; Potency, µM (doses to about 114 µM), inactives show at the top dose activity change, negative = inhibition, most hits filed as inhibitors; note: nearly all actives have a fitted effect of over 65% in size
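Rat TrxR1 (90 nM in the dispensed reagent) was pre-reduced with 400 uM NADPH for 5 min at room temperature, then incubated with compound for 15 min. After 400 uM selenite was added, NADPH fluorescence (Ex 340/Em 450 nm) was followed for 8 min.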
VDR inhibitor = Inhibitors of the vitamin D receptor (VDR): qHTS; Vitamin D3 receptor (Homo sapiens), P11473; VDR-SRC2-3 peptide fluorescence polarization, 2 h; Potency, µM, for inactives: max response, negative = inhibition, actives largely listed as inhibitors; 400,000 tested, 0.93% active; AID 504847, 2011
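FP read-out; VDR + SRC2-3 coactivator peptide; 23 nl compound by pintool; 2 h RT incubation; reagents held at 4 deg C, protected from light.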
GLS inh = qHTS for Inhibitors of Glutaminase (GLS); Glutaminase kidney isoform, mitochondrial (Homo sapiens), O94925; Potency, µM (titrated, usually from 45.5 µM), without a hit: at the highest dose activity change, negative = inhibition, actives largely listed as inhibitors; GLS enzymatic activity, qHTS titration; 410,000 tested, 0.21% active; AID 624170, 2012
Target sequence (O94925 whole entry, looked up, canonical isoform): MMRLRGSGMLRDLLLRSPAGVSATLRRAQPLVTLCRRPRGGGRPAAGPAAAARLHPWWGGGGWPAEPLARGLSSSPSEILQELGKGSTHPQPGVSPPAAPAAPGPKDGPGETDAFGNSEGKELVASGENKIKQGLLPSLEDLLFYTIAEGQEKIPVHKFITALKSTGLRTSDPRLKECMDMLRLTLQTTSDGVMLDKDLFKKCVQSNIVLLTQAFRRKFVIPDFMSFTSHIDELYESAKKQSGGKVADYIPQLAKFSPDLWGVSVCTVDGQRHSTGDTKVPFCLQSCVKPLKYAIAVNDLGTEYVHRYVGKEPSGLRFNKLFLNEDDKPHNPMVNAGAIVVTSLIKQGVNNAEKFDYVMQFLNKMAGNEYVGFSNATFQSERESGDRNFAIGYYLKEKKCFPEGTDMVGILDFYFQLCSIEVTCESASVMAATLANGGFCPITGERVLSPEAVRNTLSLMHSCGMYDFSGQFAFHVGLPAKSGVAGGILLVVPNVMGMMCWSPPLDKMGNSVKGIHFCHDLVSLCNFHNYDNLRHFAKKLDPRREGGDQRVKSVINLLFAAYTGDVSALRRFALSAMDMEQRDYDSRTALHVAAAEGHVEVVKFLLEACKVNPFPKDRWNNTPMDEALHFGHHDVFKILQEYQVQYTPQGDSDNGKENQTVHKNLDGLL
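hKGA in 45 mM KH2PO4 (pH 8.2), 0.02% Tween-20 with compound, then 1mM L-Glutamine (stock as added) plus glutamate oxidase/HRP/Amplex red coupling mix. Fluorescence read initially and after 30 min at RT; signal change reflects glutamate formation.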
KAT2A inh = qHTS Assay for Inhibitors of GCN5L2; Potency, µM (highest dose often 58.9 µM), without a hit: at the highest dose activity change, negative = inhibition, most hits filed as inhibitors; AID 504327, 2011; 390,000 tested, 0.21% active; Histone acetyltransferase KAT2A (Homo sapiens), Q92830; GCN5L2 HAT assay, ThioGlo1 CoA-SH fluorescence
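Titration-based screen in which CoA formation is detected via maleimide probe ThioGlo1 (50uM) turning fluorescent on thiol reaction; substrates H3(1-25) 75uM and acetyl-CoA 70uM, GCN5L2 20nM, 20 min incubation at room temperature.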
An asterisk follows results filed as active; ? = inconclusive; . = no result shown; [ ] = another dose, or the depositor's remark. Sampled rows, rich in hits. Any-hit rate of the full collection: about 3.8%. Calls come from the whole dose curve; as a rule, active = well fitted curve in the direction sought with a large enough effect; inconclusive = small, poorly fitted or top-dose-only effect, or another doubt; inactive = no such curve, though single readings can be large; an effect the other way counts as inactive or inconclusive. Unless noted, % is set by controls: 0 for no effect and ±100 for the full control effect; potency is the fitted concentration of half-maximal effect.

SMILES | Sfp inh | TrxR1 substrate | rTrxR1 inhibitor | VDR inhibitor | GLS inh | KAT2A inh
CCS(=O)(=O)n1nc(-c2ccco2)nc1SC | 35.5µM* | -0.9% | 15.4% | ? | -4.3% | .
Nn1c(-c2ccco2)n[nH]c1=S | 56.2µM* | 0.6%[57.1 µM] | -12.8%[57.1 µM] | 5.0% | -9.0% | -7.7%
Cc1ccc(NS(=O)(=O)c2cccc(C(=O)NNC(=O)c3ccco3)c2)c(C)c1 | . | -13.7% | -11.6% | 2.4% | 25.3% | -1.9%
COc1ccc(C(=O)Oc2c(OC)cc(C(=S)N3CCOCC3)cc2OC)cc1 | -4.4% | -0.9% | 14.1% | -9.7% | 1.2% | -3.0%
O=C(c1ccc(-c2cccc(Cl)c2Cl)o1)N1CCOCC1 | 79.4µM* | -1.6% | ? | -8.6% | 0.2% | -5.9%
Cc1ccc(Oc2ccc(Cl)cc2NC(=O)c2cnccn2)cc1 | 15.3% | 5.5% | -0.7% | -6.6% | -5.8% | -13.6%
CCc1ccc(-c2nc(CS(=O)CC(=O)NC3CC3)c(C)o2)cc1 (stereo not drawn) | -2.7% | -4.7% | 15.8µM* | -16.5% | -10.4% | -1.7%
CCOC(=O)C1=C(CSc2nc3c(cc2C#N)CN(C)CC3)OC(N)=C(C#N)C1c1ccc(F)cc1 (stereo not drawn) | 56.2µM* | 9.7%[57.1 µM] | ? | 8.2% | -16.5% | -23.7%
COC(=O)COc1ccc(-c2nnc(Nc3ccc(O)cc3)c3ccccc23)cc1 | . | -5.2% | -4.6% | -5.2% | 37.0% | 0.0%
Cc1ccc(Sc2c(C)nn(-c3ccccc3)c2OC(=O)C(C)(C)C)cc1 | . | 6.7%[2.29 µM] | 41.1% | ? | 18.5% | -0.6%
O=C(CSc1nnc(CNc2ccc(F)cc2)n1Cc1ccco1)N1CCOCC1 | -10.2% | 1.8% | -3.8% | 12.0% | 18.7% | 1.0%
Cc1cc(C)c2oc(-c3cccc(NC(=O)c4ccco4)c3)nc2c1 | . | 11.1% | 4.0% | 6.5% | 10.5% | 0.8%
O=C(CCN1C(=O)S/C(=C\c2ccc(F)cc2)C1=O)Nc1ccc(C(=O)O)c(O)c1 | -2.2% | -9.0% | -15.2% | ? | 62.5% | -2.9%
CC(C)C(=O)Nc1sc2c(c1C#N)CCCCC2 | 31.6µM* | -5.2% | -13.7% | -8.6% | 22.4% | -3.1%
CCOC(=O)c1c(NC(=O)C2CC2)sc(C)c1CC | ? | 0.8% | 4.6% | -22.0% | 1.3% | -3.2%
Cc1ccc(S(=O)(=O)N(C)CCCC(=O)NCc2ccc3c(c2)OCO3)cc1 | ? | -5.8% | 11.1%[57.1 µM] | 3.2% | -19.1% | -4.8%
CCc1ccc(NCc2cc3cc4c(cc3n(CC(=O)Nc3ccccc3C)c2=O)OCCO4)cc1 | . | -3.0% | -16.9% | 2.7% | 11.2µM* | -16.1%
O=C(c1ccccc1)N1N=C(c2ccccc2)CC1c1ccccc1O (stereo not drawn) | 10µM* | 4.0%[11.4 µM] | 12.6%[57.1 µM] | ? | 0.0% | -17.7%
O=C(Oc1ccc(=O)n(-c2ccccc2)n1)c1cccc(Cl)c1 | 4.5% | 13.1%[57.1 µM] | 3.55µM* | -15.7% | 5.1% | -8.9%
COc1ccc(-n2nnnc2SCC(=O)N2CCOCC2)cc1 | 30.9% | 6.8% | 29.9% | -9.8% | -2.0% | -5.0%
COc1cc(/C=C2\Oc3cc(O)ccc3C2=O)ccc1O | -3.6% | 1.8%[57.1 µM] | 2.9%[57.1 µM] | 1.9% | 19.3% | ?
CSc1nc(-c2ccco2)nn1S(=O)(=O)c1ccccc1 | ? | . | . | . | . | 3.7%
CSc1nc(O)c(C(c2cccc([N+](=O)[O-])c2)c2c(O)nc(SC)[nH]c2=O)c(=O)[nH]1 | -6.2% | -14.5% | 44.7µM* | -0.8% | 25.3% | -4.1%
CC(C)CCCC(C)CCCC(C)CCCC(C)C(=O)O (stereo not drawn) | -14.7% | . | . | ? | . | 11.2µM*
